Source: PubChem
FLuc counter: qHTS profiling assay for firefly luciferase inhibitor/activator using purifed enzyme and Km concentrations of substrates (counterscreen for miR-21 project); AID 588342, 2011; purified FLuc, Km substrates, luminescence inhibition; Potency, µM (series often up to 57.5 µM), most hits filed as inhibitors; Luciferin 4-monooxygenase (Photinus pyralis), P08659; 6.9% of 360,000 active; also: nearly all actives have a fitted effect of over 55% in size
Target sequence (P08659 whole entry, looked up): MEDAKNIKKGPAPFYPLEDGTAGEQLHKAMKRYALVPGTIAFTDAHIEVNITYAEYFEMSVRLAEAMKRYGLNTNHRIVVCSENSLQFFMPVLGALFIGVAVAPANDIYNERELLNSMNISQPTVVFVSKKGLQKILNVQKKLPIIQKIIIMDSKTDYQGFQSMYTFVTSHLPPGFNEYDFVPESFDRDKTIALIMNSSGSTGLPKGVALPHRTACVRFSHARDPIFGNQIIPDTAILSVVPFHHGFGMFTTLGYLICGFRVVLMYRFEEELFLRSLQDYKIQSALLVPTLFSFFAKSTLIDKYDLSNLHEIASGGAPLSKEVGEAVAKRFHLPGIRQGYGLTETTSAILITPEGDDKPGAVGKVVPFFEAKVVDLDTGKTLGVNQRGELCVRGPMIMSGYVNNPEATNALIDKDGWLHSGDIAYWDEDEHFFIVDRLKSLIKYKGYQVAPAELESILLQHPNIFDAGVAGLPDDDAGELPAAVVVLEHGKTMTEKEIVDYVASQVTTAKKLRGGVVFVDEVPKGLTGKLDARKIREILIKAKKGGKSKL
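Purified P. pyralis luciferase (10nM final) with 10uM D-luciferin and 10uM ATP (Km levels) in 50mM Tris acetate pH 7.5, 10mM Mg acetate, 0.01% Tween-20, 0.05% BSA; qHTS 6-point titration, ~60 µM downward; luminescence read.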
Rab9 prom act: qHTS Assay for Rab9 Promoter Activators. Huh7 Rab9 promoter-luciferase reporter, luminescence, 24 h. Potency, µM (top dose mostly 9.22 µM), actives largely listed as activators. 2.8% of 320,000 active. AID 485297, 2010; also: nearly all actives have a fitted effect of over 60% in size
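Luminescence read-out: Huh7 cells stably expressing Rab9-luciferase, treated 24 h with compound at 37 °C, then lysed with luciferase reagent for 10 min at ambient before reading.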
ELG1 genotoxic: qHTS screen for small molecules that induce genotoxicity in human embryonic kidney (HEK293T) cells expressing luciferase-tagged ELG1; 1.3% of 330,000 active; HEK293T ELG1-luciferase reporter, luminescence, 16 h; Potency, µM (series often up to 46 µM), most hits filed as activators; AID 504466, 2011; also: nearly all actives have a fitted effect of over 60% in size
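HEK293T cells expressing luciferase-tagged ELG1 were exposed to compound or DMSO vehicle for 16 hr at 37 °C and 5% CO2. Luciferase activity was then measured with ONE-Glo after 30 min at room temperature.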
SMN2 splice enh: qHTS Assay for Enhancers of SMN2 Splice Variant Expression; HEK293 SMN2-luciferase splicing reporter, luminescence, 30-36 h; Potency, µM (titrated, usually from 46.1 µM), usual class: activators; 2.8% of 210,000 active; also: nearly all actives have a fitted effect of over 55% in size
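qHTS luciferase splicing reporter: luminescence rises when SMN2 exon 7 is included in transfected HEK293 cells. Compound exposure lasted 30-36 h at 37C, with 4.5 mM final sodium butyrate as control, followed by a ONE-Glo read.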
NPC1 promoter act: qHTS Assay for NPC1 Promoter Activators; Huh7 NPC1 promoter luciferase reporter, 24 h; Potency, µM (highest dose often 9.22 µM), usual class: activators; 2.4% of 320,000 active; AID 485313, 2010; also: nearly all actives have a fitted effect of over 60% in size
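Luminescence read-out of NPC1 promoter-driven luciferase in stably transfected Huh7 cells; compounds delivered in DMSO and left 24 h at 37C, 5% CO2, qHTS titration format.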
A number is an active result; . = inactive; ? = inconclusive; / = not tested or not shown; [ ] = dose if it differs, or a comment. Shown are actives, neighbours in structure and some others; about 7.4% of the full set was active somewhere. Calls follow the shape of the dose curve; as a rule, active = well fitted curve in the direction sought with a large enough effect; inconclusive = small, poorly fitted or top-dose-only effect, or another doubt; inactive = no such curve, though single readings can be large; an effect the other way counts as inactive or inconclusive.

SMILES	FLuc counter	Rab9 prom act	ELG1 genotoxic	SMN2 splice enh	NPC1 promoter act
CC(OC(=O)c1ccc2c(=O)n3c(nc2c1)CCC3)C(=O)NC1CCCCC1C (stereo not drawn)	.	.	.	/	.
O=C(CNC(=O)c1ccc(Br)o1)NCc1ccc(Cl)cc1	.	.	.	/	.
COc1ccc(NC(=O)c2cc3ccccc3o/c2=N\NS(=O)(=O)c2ccc(C)cc2)cc1	.	0.45µM	?	/	1µM
COc1cc(/C=N/NC(=S)N/N=C/c2cc(OC)c(OC)c(OC)c2)cc(OC)c1OC	0.213µM	.	?	4.47µM	.
CCCCCN(C(=O)CCC(=O)OCc1ccc(C(C)(C)C)cc1)c1c(N)n(CCCC)c(=O)[nH]c1=O	.	.	.	/	.
O=Cc1cc(N=Nc2ccccc2Cl)ccc1O	19µM	2.2µM	.	/	2.5µM
CC(=O)Nc1ccccc1C(=O)C(=O)Nc1cccc(C(=O)NCc2ccccc2)c1	.	.	.	.	.
CC(C)(C)c1ccc(CSc2nc3c(c(=O)[nH]2)CCCC3)cc1	.	/	/	/	/
Cc1ccc2nc(-c3ccc(NC(=O)CSCC(=O)O)cc3)sc2c1	1.7µM	2.8µM	?	/	4µM
CCN(CC)S(=O)(=O)c1ccc2c(c1)c(=O)c(C(=O)NCCCN(C)c1ccccc1)cn2C	.	.	.	11.2µM	.
CCc1ccc(-c2nc3cc(NC(=O)c4ccc(C)c(C)c4)ccc3o2)cc1	.	/	/	.	/
COc1ccc(C(=O)COC(=O)c2n[nH]c3ccccc23)c(OC)c1	6µM	3.5µM	.	/	3.2µM
Oc1cccc(-c2nc3ccccc3s2)c1	1.7µM	?	1.5µM	?	.
O=C(COC(=O)c1ccc(OC(F)F)cc1)NCCC1=CCCCC1	.	.	.	/	.
CC(C)(C)c1ccc(C(=O)Nc2sc3c(c2C#N)CCC(C(C)(C)C)C3)cc1 (stereo not drawn)	.	/	/	.	/
O=c1nc2ccccc2c2n1CC(CN1CCN(c3ccccc3)CC1)N2 (stereo not drawn)	/	/	/	.	/
Cc1nc2ccc(N)cc2s1	.	.	.	?	.
CC(=O)Nc1cccc(-c2nc3ccc(NC(C)=O)cc3s2)c1	3.01µM	0.891µM	?	12.6µM	3.16µM
COc1cccc(/C=C/C(=O)OCC(=O)Nc2cccc(S(=O)(=O)NC3=NCCCCC3)c2)c1	/	/	.	/	/
COc1ccc(CNc2ccc(Br)cc2)cc1	24µM	?	?	.	?
C/[N+]([O-])=C/c1c(OCc2ccccc2)ccc2ccccc12	.	?	?	/	?
CC(=O)Nc1cccc(-c2cc(C)c3cc4c(cc3n2)OCO4)c1	8.49µM	.	?	/	?
CC(=O)c1c(C)[nH]c(C(=O)OCC(=O)Nc2ccccc2Cl)c1C	.	.	.	/	.
COc1ccc(C(=O)Nc2cc(OC)c(NC(=O)c3ccco3)cc2OC)cc1	?	.	.	.	.
COc1cc(C(=O)NCCC2=CCCCC2)cc(OC)c1OC	.	.	.	.	.
SMILES	FLuc counter	Rab9 prom act	ELG1 genotoxic	SMN2 splice enh	NPC1 promoter act
COc1ccc(-c2cc(CCCC(=O)NCc3ccccn3)no2)cc1	8.5µM	.	.	.	.
CC(C)(C)c1nnc(NC(=O)c2ccc3c(c2)OCO3)s1	6.7µM	2.5µM	?	/	2µM
CN(C)c1c2ccccc2nc2c(F)c(F)c(F)c(F)c12	.	.	.	.	.
O=C(N=Nc1c(O)n(Cc2ccccc2)c2ccccc12)c1cc2ccccc2cc1O	1.1µM	?	?	10µM	?
COc1ccccc1NS(=O)(=O)c1cc(NC(=O)c2ccncc2)ccc1N1CCCC1	.	.	.	.	.
COc1ccc(NC(=O)C2=C(C)C(=O)OC23CCN(C(C)C)CC3)cc1Cl	.	/	/	/	/
CC(C)(C)c1nnc(NC(=S)Nc2ccccc2)s1	9.5µM	3.2µM	?	13µM	3.5µM
O=C(NCc1ccco1)c1cc(-c2cccs2)on1	11µM	2.8µM	?	?	3.2µM
CCCc1cnc2c(c1SCc1ccc(C(F)(F)F)cc1)c(=O)n(C)c(=O)n2C	.	/	/	/	/
Cn1nnnc1Sc1ncnc2scc(-c3ccc([N+](=O)[O-])cc3)c12	.	.	.	/	.
CCOC(=O)N/N=C/c1ccc(F)cc1	?	.	.	.	.
CC(=O)Nc1ccc(NC(=O)CCN2C(=O)c3ccccc3C2=O)cc1	.	.	.	/	.
O=C(c1ccco1)N1CCC(c2nc3c(nnn3Cc3ccc(F)cc3)c(=O)[nH]2)CC1	.	.	.	/	.
Nc1nc2ccccc2n1/N=C/c1ccc(-c2ccccc2)o1	?	4µM	?	.	?
Cn1/c(=N\NC(=O)C2CCCCC2)sc2ccccc21	.	?	.	.	.
Cc1ccc(/C=C2\SC(=S)N(CCCC(=O)N3CCOCC3)C2=O)cc1	21µM	.	.	/	.
Cc1cccc(OC(=O)c2ccc3nccnc3c2)c1	15µM	.	.	.	.
CC(=O)N1CCc2cc(NC(=O)c3ccc(C)cc3)ccc21	3.8µM	0.56µM	?	11µM	?
CCCCn1c(N)c(N(CC(C)C)C(=O)CC2OC(=O)c3ccccc32)c(=O)[nH]c1=O (stereo not drawn)	.	.	.	/	.
Cc1ccccc1C(N)c1ccncc1 (stereo not drawn)	.	.	.	/	.
O=C(N/N=C\c1cccc(Cl)c1)c1ccc(Cn2cc(Br)c([N+](=O)[O-])n2)o1	5.4µM	.	.	.	.
O=C(NCCSCc1ccccc1Cl)C1CCN(S(=O)(=O)Cc2ccccc2)CC1	.	/	/	/	/
COc1ccc(N=C2NN=C(c3ccc4c(c3)OCCO4)CS2)cc1	?	.	.	.	.
O=C1CCCC/C1=C\Nc1ccc(C(=O)O)c(O)c1	10.7µM	?	.	/	.
O=C(Nc1ccccc1Cl)c1ccc2nccnc2c1	11µM	2.5µM	.	/	3.2µM
SMILES	FLuc counter	Rab9 prom act	ELG1 genotoxic	SMN2 splice enh	NPC1 promoter act
COc1cccc(NC(=O)Nc2ccccc2Br)c1	12µM	?	.	/	.
COc1ccc(-c2ccc(CCC(=O)O)o2)cc1	5.4µM	.	.	/	.
CN(CCOc1ccccc1)C(=O)c1ccc(F)c(S(=O)(=O)N2CCOCC2)c1	.	.	.	/	.
CCc1ccc(CNC(=O)c2nn(-c3ccc(C)cc3)c(=O)c3c2c2ccccc2n3C)cc1	.	/	/	.	/
Cc1ccccc1C(=O)Nc1ccc2c(c1)OCCO2	2.39µM	0.398µM	1.83µM	/	0.501µM
C=CCNc1nc(N)c(C(=O)Nc2cc(C)on2)s1	17µM	?	.	11µM	?
NC(=S)N/N=C/c1ccc(-c2cccc([N+](=O)[O-])c2)o1	?	.	.	.	.
O=C(Nc1nnc(-c2ccc3c(c2)OCCO3)o1)c1ccc(Cc2ccccc2)cc1	.	.	.	.	.
